Laboratory results taken from PubChem BioAssay.
Active and inactive are the calls of the source.

Tests used:
Albumin (Bos taurus) = Albumin (Bos taurus) (UniProt P02769); experiment: compounds binding labelled BSA control protein – biochemical, small-molecule microarray, Alexa647 label, 635/667 nm fluorescence, artefact control for SMM control protein annotation, profiling panel (AID 1118); settings: BSA-A647 binding, fluorescence 635 nm, higher = more signal;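 further: score merges 667 nm emission intensity and signal-to-noise per printed compound spot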
[1] = probe aXIP binding to arrayed compounds – biochemical, NeuroSMM set, 635/667 nm fluorescence, primary screen (AID 1119); settings: small-molecule microarray, higher = more signal, called active from +8 up or from −8 down;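 further: probe is the protein aXip251-270 applied at 1 µg/mL to compound-printed slides; binding of probe to printed compounds measured as 667 nm fluorescence plus signal to noise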
[2] = probe aNOTCH3 binding on compound microarray – biochemical, small-molecule microarray, 635/667 nm fluorescence, primary screen (AID 1120); settings: higher = more signal;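 further: probe is a biotin-tagged antibody raised against NOTCH3 rather than NOTCH3 protein; score merges spot fluorescence near 667 nm with spot signal to noise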
[3] = probe aNOTCH2 binding on compound microarray – biochemical, small-molecule microarray, 635/667 nm fluorescence, primary screen (AID 1121); settings: higher = more signal;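 further: score merges feature fluorescence read at 667 nm with its signal to noise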
[4] = target: Carbonic anhydrase 2 (Homo sapiens) (UniProt P00918); experiment: compounds binding carbonic anhydrase 2 – biochemical, small-molecule microarray, Alexa647-labelled CAII, profiling panel (AID 1122); settings: CAII-A647 binding fluorescence, higher = more signal
[5] = COS7 lysate on small-molecule microarray, probe aHis, 635 nm (AID 1123); settings: COS7 cell lysate, fluorescence, higher = more signal;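 further: z-score combines 667nm fluorescence intensity with signal-to-noise per printed compound spot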
[6] = probe aLAP1 signal on lysate-treated microarray – cell lysate, small-molecule microarray, COS7 lysate, primary screen (AID 1124); settings: probe aLAP1, fluorescence, higher = more signal;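 further: lysate comes from COS7 cells expressing LAP1 and is applied at 0.3 µg/mL; score merges spot fluorescence near 667 nm with signal-to-noise over triplicate slides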
Sam68 (KHDRBS1) = experiment: compounds binding KHDRBS1 protein – biochemical, small-molecule microarray, 635 nm fluorescence, primary screen (AID 1125); settings: higher = more signal;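 further: score merges 667 nm channel intensity with signal to noise over triplicate slides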
[7] = tested on: Chordin-like protein 2 (CHRDL2); experiment: compounds binding chordin-like 2 – biochemical, small-molecule microarray, 635 nm fluorescence, primary screen (AID 1126); settings: fluorescence 635 nm, higher = more signal;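 further: printed compound slides probed with Chrdl2 protein at 4 µg/mL for 1 h at 4 C; score merges 667 nm emission intensity with signal to noise over three replicate slides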
[8] = target: Concanavalin-A (Canavalia ensiformis) (UniProt P02866); experiment: compounds binding concanavalin A lectin – biochemical, small-molecule microarray, Alexa647 label, 635 nm, artefact control for SMM control protein annotation, primary screen (AID 1127); settings: ConA-A647 binding fluorescence, higher = more signal;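 further: z combines 667 nm emission intensity with signal-to-noise across three replicate slides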
[9] = compounds binding Alexa647 anti-His antibody – biochemical, small-molecule microarray, 635 nm fluorescence, artefact control for SMM control protein annotation, primary screen (AID 1128); settings: higher = more signal;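 further: score merges feature fluorescence with signal-to-noise for each printed compound spot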
[10] = tested on: Human papillomavirus type 1a E7 protein (residues 1-88); experiment: HPV1a E7 small-molecule binders, primary screen, biochemical, small-molecule microarray, residues 1-88, 635 nm (AID 1129); settings: small-molecule microarray binding, fluorescence 635 nm; higher = more signal
[11] = target: Focal adhesion kinase 1 (Homo sapiens) (UniProt Q05397); experiment: PTK2 protein binding on printed compound slides – biochemical, small-molecule microarray, 635/667 nm fluorescence, BSA, DTT, primary screen (AID 1130); settings: 635 nm fluorescence, higher = more signal;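 further: composite of spot emission at 667 nm and signal to noise over triplicate slides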
[12] = tested on: Fibrinogen (Alexa647-labelled); experiment: Alexa647-fibrinogen binding to printed small molecules – biochemical, small-molecule microarray, 635/667 nm fluorescence, artefact control for SMM control-protein annotation, profiling panel (AID 1131); settings: fibrinogen-A647 binding fluorescence, higher = more signal;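 further: z-score merges 667 nm fluorescence with per-spot signal-to-noise over triplicate slides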
[13] = target: Follistatin (Homo sapiens) (UniProt P19883); experiment: FST protein binding to printed compounds – biochemical, small-molecule microarray, 635/667 nm fluorescence, primary screen (AID 1132); settings: 635 nm fluorescence, higher = more signal
[14] = target: Fibroblast growth factor 2 (Homo sapiens) (UniProt P09038); experiment: basic fibroblast growth factor binding to printed compounds – biochemical, small-molecule microarray, 635/667 nm fluorescence, primary screen (AID 1133); settings: FGF2, fluorescence 635/667, higher = more signal
[15] = JC-1 mitochondrial potential readout, lung cancer cells – cell-based, A549, JC-1 fluorescence, basal, 24 h, 100 nL, profiling panel (AID 1138); settings: higher = more signal;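 further: A549 lung adenocarcinoma cells under basal conditions with no added stimulus; test concentration not given here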
Lefty1 = Lefty1 protein binding to printed compounds – biochemical, small-molecule microarray, 635/667 nm fluorescence, primary screen (AID 1139); settings: fluorescence 635/667, higher = more signal
[16] = tested on: wheat germ agglutinin (Triticum aestivum), Alexa647-labelled; experiment: Alexa647-WGA lectin binding to printed small molecules – biochemical, small-molecule microarray, 635/667 nm fluorescence, artefact control for SMM control-protein annotation, profiling panel (AID 1140); settings: WGA-A647 binding, 635 nm fluorescence, higher = more signal;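 further: score merges 667 nm feature emission with signal to noise over triplicate slides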
[17] = target: Luciferin 4-monooxygenase (Photinus pyralis) (UniProt P08659); experiment: inhibition of purified Photinus pyralis luciferase – biochemical, luminescence, purified enzyme, 2006 set, primary screen (AID 1141); settings: purified firefly luciferase, SteadyGlo luminescence, 30 min; higher = more signal, called active from +8 up or from −8 down;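 further: cell-free assay with purified firefly luciferase at 100 ng per well in PBS; test concentration not given here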
Sequence of Luciferin 4-monooxygenase (Photinus pyralis) (P08659 whole entry, looked up): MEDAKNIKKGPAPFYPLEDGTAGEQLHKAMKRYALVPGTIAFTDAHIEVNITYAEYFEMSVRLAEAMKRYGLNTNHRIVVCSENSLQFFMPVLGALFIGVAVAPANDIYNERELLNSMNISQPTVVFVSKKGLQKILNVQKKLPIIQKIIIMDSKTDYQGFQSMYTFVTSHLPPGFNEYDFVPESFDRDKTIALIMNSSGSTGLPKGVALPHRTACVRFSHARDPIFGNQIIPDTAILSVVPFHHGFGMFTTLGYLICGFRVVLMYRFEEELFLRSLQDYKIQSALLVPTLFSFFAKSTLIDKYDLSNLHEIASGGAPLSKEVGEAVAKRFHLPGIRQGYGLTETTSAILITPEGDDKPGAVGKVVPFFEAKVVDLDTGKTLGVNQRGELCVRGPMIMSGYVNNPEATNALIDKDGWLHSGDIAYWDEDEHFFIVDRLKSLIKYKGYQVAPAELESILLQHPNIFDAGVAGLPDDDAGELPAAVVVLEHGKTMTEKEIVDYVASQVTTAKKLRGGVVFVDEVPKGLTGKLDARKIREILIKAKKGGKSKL

Sequence of Albumin (Bos taurus) (P02769 whole entry, looked up): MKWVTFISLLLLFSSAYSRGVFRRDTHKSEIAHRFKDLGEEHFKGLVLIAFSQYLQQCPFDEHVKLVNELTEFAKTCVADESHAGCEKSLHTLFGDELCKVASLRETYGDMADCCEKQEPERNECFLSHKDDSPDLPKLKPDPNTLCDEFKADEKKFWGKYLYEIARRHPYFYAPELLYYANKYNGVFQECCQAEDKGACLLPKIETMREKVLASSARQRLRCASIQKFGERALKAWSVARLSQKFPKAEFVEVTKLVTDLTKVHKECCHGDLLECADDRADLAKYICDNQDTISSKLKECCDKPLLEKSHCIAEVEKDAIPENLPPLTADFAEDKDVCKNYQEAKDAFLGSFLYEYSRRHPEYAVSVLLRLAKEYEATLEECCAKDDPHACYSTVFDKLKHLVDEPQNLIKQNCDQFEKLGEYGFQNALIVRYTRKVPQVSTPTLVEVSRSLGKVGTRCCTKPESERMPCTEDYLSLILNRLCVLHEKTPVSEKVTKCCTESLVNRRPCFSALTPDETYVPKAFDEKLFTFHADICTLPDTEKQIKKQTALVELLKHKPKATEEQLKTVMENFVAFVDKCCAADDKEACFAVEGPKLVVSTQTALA
Sequence of Follistatin (Homo sapiens) (P19883 whole entry, looked up): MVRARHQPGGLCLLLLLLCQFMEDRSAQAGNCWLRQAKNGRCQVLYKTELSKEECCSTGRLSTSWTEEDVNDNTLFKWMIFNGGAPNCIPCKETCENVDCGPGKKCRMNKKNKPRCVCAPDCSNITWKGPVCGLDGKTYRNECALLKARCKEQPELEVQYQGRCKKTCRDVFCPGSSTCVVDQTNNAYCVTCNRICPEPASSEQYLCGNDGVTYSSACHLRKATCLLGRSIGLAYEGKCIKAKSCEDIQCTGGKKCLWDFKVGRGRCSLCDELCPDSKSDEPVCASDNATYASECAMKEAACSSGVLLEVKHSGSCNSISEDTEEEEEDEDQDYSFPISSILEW
Sequence of Concanavalin-A (Canavalia ensiformis) (P02866 whole entry, looked up): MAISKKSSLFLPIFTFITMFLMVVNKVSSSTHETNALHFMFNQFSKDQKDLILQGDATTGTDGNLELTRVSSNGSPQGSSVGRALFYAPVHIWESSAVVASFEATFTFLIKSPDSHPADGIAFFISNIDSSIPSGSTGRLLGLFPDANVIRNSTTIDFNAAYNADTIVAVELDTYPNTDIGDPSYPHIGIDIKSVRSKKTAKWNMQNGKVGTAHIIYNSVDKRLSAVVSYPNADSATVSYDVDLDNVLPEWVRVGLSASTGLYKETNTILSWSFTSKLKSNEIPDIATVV
Sequence of Fibroblast growth factor 2 (Homo sapiens) (P09038 whole entry, looked up): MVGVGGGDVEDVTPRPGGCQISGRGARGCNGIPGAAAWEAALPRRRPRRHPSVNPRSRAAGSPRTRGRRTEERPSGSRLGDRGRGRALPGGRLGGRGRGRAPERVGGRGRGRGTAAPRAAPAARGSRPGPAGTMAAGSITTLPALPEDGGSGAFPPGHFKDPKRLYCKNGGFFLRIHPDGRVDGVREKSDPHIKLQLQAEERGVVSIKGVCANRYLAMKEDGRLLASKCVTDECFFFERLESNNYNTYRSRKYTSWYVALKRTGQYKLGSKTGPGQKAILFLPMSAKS
Sequence of Focal adhesion kinase 1 (Homo sapiens) (Q05397 whole entry, looked up): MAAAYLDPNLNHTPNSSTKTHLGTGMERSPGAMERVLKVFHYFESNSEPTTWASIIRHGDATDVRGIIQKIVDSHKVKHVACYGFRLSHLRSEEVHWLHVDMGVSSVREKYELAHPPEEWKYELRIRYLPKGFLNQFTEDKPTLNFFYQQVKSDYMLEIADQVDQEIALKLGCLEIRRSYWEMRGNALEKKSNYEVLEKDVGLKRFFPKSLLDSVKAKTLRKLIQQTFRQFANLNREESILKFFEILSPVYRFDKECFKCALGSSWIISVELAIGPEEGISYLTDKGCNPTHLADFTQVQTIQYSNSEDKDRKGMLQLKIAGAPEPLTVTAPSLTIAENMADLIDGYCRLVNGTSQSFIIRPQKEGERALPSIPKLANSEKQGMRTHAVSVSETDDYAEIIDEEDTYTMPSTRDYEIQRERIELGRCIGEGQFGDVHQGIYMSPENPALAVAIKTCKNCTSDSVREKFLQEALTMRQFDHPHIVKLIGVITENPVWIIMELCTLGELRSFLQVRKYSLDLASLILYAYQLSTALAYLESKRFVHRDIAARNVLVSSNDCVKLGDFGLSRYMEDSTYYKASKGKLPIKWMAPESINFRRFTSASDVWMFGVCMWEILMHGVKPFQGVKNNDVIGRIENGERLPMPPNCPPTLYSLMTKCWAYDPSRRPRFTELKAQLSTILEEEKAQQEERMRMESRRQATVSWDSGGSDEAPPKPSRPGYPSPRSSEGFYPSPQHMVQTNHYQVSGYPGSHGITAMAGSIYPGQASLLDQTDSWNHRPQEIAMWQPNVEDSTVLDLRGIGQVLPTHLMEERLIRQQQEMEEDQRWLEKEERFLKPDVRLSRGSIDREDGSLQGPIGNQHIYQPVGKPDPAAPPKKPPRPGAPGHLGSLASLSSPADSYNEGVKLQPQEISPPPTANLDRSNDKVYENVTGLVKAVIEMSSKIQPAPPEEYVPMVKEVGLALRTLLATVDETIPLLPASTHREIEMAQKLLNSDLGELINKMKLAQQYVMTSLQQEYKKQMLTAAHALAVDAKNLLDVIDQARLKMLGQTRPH

| SMILES | composite z-score (Albumin (Bos taurus)) | composite Z-score [1] | composite z-score [2] | composite z-score [3] | composite z-score [4] | composite z-score [5] | composite z-score [6] | composite z-score (Sam68 (KHDRBS1)) | composite z-score [7] | composite z-score [8] | composite z-score [9] | composite z-score [10] | composite z-score [11] | composite z-score [12] | composite z-score [13] | composite z-score [14] | z-score [15] | composite z-score (Lefty1) | composite z-score [16] | z-score [17] |
| --- | --- | --- | --- | --- | --- | --- | --- | --- | --- | --- | --- | --- | --- | --- | --- | --- | --- | --- | --- | --- |
| CC(=O)OC[C@H]1O[C@H](C#Cc2ccccc2)C=C[C@@H]1OC(C)=O | 0.243 | -0.005 (inactive) | -0.0328 | -0.136 | 0.0239 | 0.214 | 0.17 | 0.182 | 0.965 | -0.0189 | -0.223 | 0.262 | -0.203 | 0.81 | 0.272 | 0.271 | 0.277 | 0.517 | -0.361 | -2.26 (inactive) |
| COC(=O)[C@@H]1CC[C@H](C)[C@@H](c2ccc(C)cc2)N1C(=O)c1ccc(C=NOC[C@@H](C)[C@H](OCc2ccccc2)C(C)C)cc1 | 0.56 | 3.28 (inactive) | 0.0271 | -0.185 | 0.239 | 1.29 | 0.247 | 1.29 | 0.43 | 0.736 | 0.336 | 0.673 | 0.936 | 0.857 | 0.915 | 0.698 | 1.26 | 0.799 | 0.37 | -1.46 (inactive) |
| CCOC(=O)[C@H](CC(C)C)NC(=O)CCC1CC(OC(=O)NCc2cccc3ccccc23)CC2(CCCC(COC(=O)NCCc3ccc(Cl)cc3)O2)O1 (stereo not given in full) | 0.332 | -0.536 (inactive) | 0.0203 | -0.164 | 0.151 | 0.416 | -0.175 | 0.456 | 0.439 | 0.0711 | 0.372 | 0.484 | 0.218 | 0.635 | 0.547 | 0.352 | 0.31 | 0.863 | 0.844 | 0.226 (inactive) |
| Cc1ccc(S(=O)(=O)N[C@H]2COC(=O)CC=C[C@H](C)[C@@H](NS(=O)(=O)c3ccc(C)cc3)COC(=O)CC=C[C@@H]2C)cc1 | -0.109 | -0.286 (inactive) | 0.0282 | -0.14 | -0.0386 | -0.364 | -0.242 | 0.0236 | 0.477 | 0.128 | -0.308 | 0.42 | 0.106 | 0.129 | 0.471 | 0.647 | -0.617 | 0.556 | 0.0337 | 0.846 (inactive) |
| O=c1n(-c2ccccc2)c(=O)n2n1CC[C@@H]1C(=NOCc3ccccc3)[C@H]3O[C@H]3[C@@H](O)[C@@H]12 | -0.101 | 0.371 (inactive) | -0.179 | -0.189 | 0.745 | -0.539 | -0.289 | -0.712 | -0.0034 | -0.073 | 0.103 | -0.0945 | 0.0844 | -0.468 | 0.265 | 0.373 | 0.397 | 0.293 | 0.0398 | 0.0189 (inactive) |
| CO[C@H]1COC(=O)[C@H](C)NC(=O)CC=C[C@@H](C)[C@H](OC)COC(=O)[C@@H](OCc2ccccc2)C=C[C@@H]1C | -0.744 | -0.0157 (inactive) | -0.068 | -0.0657 | -0.722 | -0.724 | -0.198 | -0.206 | 1.06 | -0.909 | -0.435 | -0.611 | -0.329 | 0.029 | 1.21 | 0.618 | 0.805 | 0.529 | -1.25 | -0.231 (inactive) |
| O=C1OCCC=C1C(O)CCc1ccccc1 (stereo not given) | -0.561 | 0.149 (inactive) | -0.158 | -0.145 | 0.192 | -0.215 | 0.181 | -0.0924 | 0.575 | -0.0631 | -0.139 | 0.638 | -0.226 | 0.913 | 0.347 | 0.332 | -0.602 | 0.299 | 0.412 | 0.151 (inactive) |
| O=C1C=C[C@@H](O)[C@@H]2[C@@H]3C(=O)N(c4ccc(F)cc4F)C(=O)[C@@H]3CC[C@@H]12 | 0.351 | 0.331 (inactive) | 0.0409 | -0.0772 | -0.0233 | -0.303 | -0.113 | 0.157 | 0.717 | 0.753 | -0.0956 | 0.437 | 0.103 | 0.61 | 0.791 | 0.602 | 0.784 | 0.564 | 0.215 | -1.71 (inactive) |
| COc1cc(O)c(C(=O)C=Cc2ccc3c(c2)OCO3)c(OC)c1 | 0.0618 | -0.024 (inactive) | -0.0647 | -0.134 | -0.337 | -0.932 | -0.185 | -1.93 | 0.102 | 1 | -0.132 | -1.44 | 0.0276 | 0.0337 | 0.4 | -0.19 | 0.209 | 0.707 | 0.393 | -5.1 (inactive) |
| CO[C@H]1COC(=O)CCC[C@@H](C)[C@H](OC)COC(=O)[C@@H](C)NC(=O)CC=C[C@@H]1C | -0.46 | 0.667 (inactive) | -0.0647 | -0.134 | -0.716 | -1.8 | -0.126 | 0.186 | 1.45 | -0.456 | -0.132 | -1.12 | -0.154 | -0.737 | 1.12 | 1.17 | -0.716 | 1.42 | -0.878 | 0.624 (inactive) |
| COc1ccc(COC(=O)NN=C2C[C@@H](O)[C@@H](O)[C@@H]3[C@@H]4C(=O)N(C5CCCCC5)C(=O)[C@@H]4CC[C@H]23)cc1 | 0.213 | 1.22 (inactive) | -0.365 | -0.28 | 0.262 | -0.0294 | -0.222 | -0.331 | -0.275 | -1.14 | -0.823 | -0.552 | -0.497 | -0.439 | -1.72 | -1.04 | 0.195 | -1.42 | 0.778 | -0.224 (inactive) |
